# Laboratory results published in the supplement of paper PMC12645437, “Orthogonal IMiD-Degron Pairs Induce Selective Protein Degradation in Cells” (ACS Chemical Biology, 2025).
# In all, about 8,300 sequences were measured (“log2 fold change of degron read counts, EGFP-low vs EGFP+ sorted cells (limma voom), compound-induced degradation”: median about -1.1, highest 2% from about 3.2 on). The full list was thinned out, with the highest values kept by preference.
# T1: CRBN, Q96SW2
# T1 chain: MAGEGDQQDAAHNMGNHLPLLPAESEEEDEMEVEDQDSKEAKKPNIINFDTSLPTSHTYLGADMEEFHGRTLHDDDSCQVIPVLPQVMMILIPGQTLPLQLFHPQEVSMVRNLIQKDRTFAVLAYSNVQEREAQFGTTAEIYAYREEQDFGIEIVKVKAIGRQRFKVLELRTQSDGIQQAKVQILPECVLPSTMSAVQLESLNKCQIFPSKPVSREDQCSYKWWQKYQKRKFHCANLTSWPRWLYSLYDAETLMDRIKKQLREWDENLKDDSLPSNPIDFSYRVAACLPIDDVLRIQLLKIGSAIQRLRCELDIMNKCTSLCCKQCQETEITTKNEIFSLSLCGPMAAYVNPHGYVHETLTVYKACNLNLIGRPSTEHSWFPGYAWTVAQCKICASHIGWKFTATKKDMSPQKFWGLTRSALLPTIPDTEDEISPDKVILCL
# Biological target: T1, CRBN, Q96SW2
# Experiment: log2 fold change of degron read counts, EGFP-low vs EGFP+ sorted cells (limma voom), compound-induced degradation; higher = more compound-induced degradation of the degron-EGFP fusion; degrons are variants of IKZF1/3 zinc finger 2; compound dose not given here
# Conditions: Jurkat, 18 h
# [1] = compound: compound 19 (5-tert-butyl-thalidomide)
# [2] = compound: compound 22 (5-morpholino-thalidomide)
# [3] = compound: compound 33 (diphenyl IMiD analogue)
# 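Note: pooled lentiviral library of zinc finger degron-EGFP fusions in mCherry-positive Jurkat cells, FACS-sorted after compound exposure, with degron abundance counted by next-generation sequencing.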
Sequence,log2 fold change of degron read counts [1],log2 fold change of degron read counts [2],log2 fold change of degron read counts [3],log2 fold change of degron read counts (compound: thalidomide)
"LQCNQCGFHCTQKGNLLRHIKL [46L_47Q_49N_50Q_52G_53F_54H_55C_67L_, Q9UKT9]",-2.12,-2.37,-2.09,-1.42
"FFCNQCGHGFTQKGNLLRHIKL [46F_47F_49N_50Q_52G_53H_54G_55F_67L_, Q9UKT9]",-2.03,-2.15,-2.79,-2.52
"LGCPICGFMCTQKGNLLRHIKL [46L_47G_49P_50I_52G_53F_54M_55C_67L_, Q9UKT9]",3.42,1.83,1.01,0.537
"LWCPICGFMCTQKGNLLRHIKL [46L_47W_49P_50I_52G_53F_54M_55C_67L_, Q9UKT9]",2.86,3.37,2.86,1.56
"LKCPICGFMCTQKGNLLRHIKL [46L_47K_49P_50I_52G_53F_54M_55C_67L_, Q9UKT9]",-1.07,-2.03,-1.81,-0.667
"LQCPICGFMCTQKGNLLRHIKL [46L_47Q_49P_50I_52G_53F_54M_55C_67L_, Q9UKT9]",0.655,2.15,2.04,3.55
"LSCPICGFMCTQKGNLLRHIKL [46L_47S_49P_50I_52G_53F_54M_55C_67L_, Q9UKT9]",1.79,1.66,1.67,1.42
"LYCPICGFMCTQKGNLLRHIKL [46L_47Y_49P_50I_52G_53F_54M_55C_67L_, Q9UKT9]",3.14,2.92,2.43,1.14
"LECPICGFMCTQKGNLLRHIKL [46L_47E_49P_50I_52G_53F_54M_55C_67L_, Q9UKT9]",-0.459,-0.68,1.22,2.37
"LTCPICGFMCTQKGNLLRHIKL [46L_47T_49P_50I_52G_53F_54M_55C_67L_, Q9UKT9]",0.987,1.84,2.27,2.3
"LVCPICGFMCTQKGNLLRHIKL [46L_47V_49P_50I_52G_53F_54M_55C_67L_, Q9UKT9]",0.688,2.15,2.09,2.63
